PubChem BioAssay (EPA / NIEHS)
Calls of active or inactive are those of the source. Rule for the calls: active = hit-call score of the fitted dose curve at least 0.9, where 1 is the maximum; inactive = score below 0.9.

What was measured:
Settings in all cases: mRNA level, 48 h; actives raise or lower the signal
[1] = read-out: Peroxisomal acyl-coenzyme A oxidase 1 (ACOX1) gene, ACOX1 (gene 51); test: LTEA_HepaRG_ACOX1: Life Technologies and Expression Analysis (LTEA) Assay for Peroxisomal acyl-coenzyme A oxidase 1 (ACOX1) gene using HepaRG (AID 2283467)
Summary of the method: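 HepaRG, 48 h chemical exposure, 8-pt half-log series from 100 uM top, 0.5% DMSO vehicle, duplicates. Readout: ACOX1 mRNA by Fluidigm qRT-PCR, housekeeping-normalized; bidirectional fit vs DMSO baseline.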

[2] = read-out: Alkaline Phosphatase, Placental (ALPP) gene, ALPP (gene 250); test: LTEA_HepaRG_ALPP: Life Technologies and Expression Analysis (LTEA) Assay for Alkaline Phosphatase, Placental (ALPP) gene using HepaRG (AID 2283468)
Summary of the method: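 HepaRG cells plated 48 h, then exposed in duplicate for 48 h in serum-free induction medium to 8-point half-log series from 100 uM in 0.5% DMSO. ALPP mRNA by TaqMan qRT-PCR, normalized to ACTB/GAPDH/POLR2A; bidirectional fit versus DMSO.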

[3] = read-out: Bcl-2 (BAD) gene, BAD (gene 572); test: LTEA_HepaRG_BAD: Life Technologies and Expression Analysis (LTEA) Assay for Bcl-2 (BAD) gene using HepaRG (AID 2283469)
Summary of the method: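 HepaRG, 48 h exposure, 8-pt half-log curve from 100 uM in 0.5% DMSO, duplicates. Readout: TaqMan qRT-PCR for BAD mRNA, housekeeping-normalised (ACTB/GAPDH/POLR2A); gain or loss fitted against DMSO baseline.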

[4] = read-out: Bcl-2 (BAX) gene, BAX (gene 581); test: LTEA_HepaRG_BAX: Life Technologies and Expression Analysis (LTEA) Assay for Bcl-2 (BAX) gene using HepaRG (AID 2283470)
Summary of the method: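 qRT-PCR read-out of BAX mRNA, normalized to three housekeeping genes, after 48 h chemical exposure of human HepaRG cells in serum-free induction medium; eight-point half-log series, top 100 uM, 0.5% DMSO vehicle; bidirectional fit versus DMSO.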

[5] = read-out: adenosine kinase (ADK) gene, ADK (gene 132); test: LTEA_HepaRG_ADK: Life Technologies and Expression Analysis (LTEA) Assay for adenosine kinase (ADK) gene using HepaRG (AID 2283471)
Summary of the method: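 ADK expression quantified by qRT-PCR, normalised to three housekeeping genes, after 48 h exposure of HepaRG cells to eight concentrations (top 100 uM, half-log steps, duplicate, 0.5% DMSO). Up- or down-regulation fitted relative to vehicle.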

BCL2L11 (gene 10018) = test: LTEA_HepaRG_BCL2L11: Life Technologies and Expression Analysis (LTEA) Assay for Bcl-2 (BCL2L11) gene using HepaRG (AID 2283473)
Summary of the method: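 Differentiated human HepaRG cells were exposed 48 h in serum-free induction medium to eight half-log concentrations up to 100 uM in 0.5% DMSO, in duplicate. BCL2L11 mRNA was quantified by TaqMan qRT-PCR, normalized to ACTB, GAPDH and POLR2A; induction or repression fitted versus DMSO.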

[6] = read-out: Apolipoprotein A-V (APOA5) gene, APOA5 (gene 116519); test: LTEA_HepaRG_APOA5: Life Technologies and Expression Analysis (LTEA) Assay for Apolipoprotein A-V (APOA5) gene using HepaRG (AID 2283474)
Summary of the method: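 Differentiated HepaRG cells in serum-free induction medium, exposed 48 h in duplicate to eight half-log concentrations topping at 100 uM (0.5% DMSO). APOA5 mRNA by Fluidigm TaqMan qRT-PCR, normalized to ACTB, GAPDH and POLR2A; bidirectional fit versus DMSO.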

[7] = read-out: Apoptosis regulator Bcl-2 (Homo sapiens) (UniProt P10415); test: LTEA_HepaRG_BCL2: Life Technologies and Expression Analysis (LTEA) Assay for Bcl-2 gene using HepaRG (AID 2283475)
Summary of the method: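 qRT-PCR read-out (Fluidigm TaqMan) of BCL2 transcript, normalised to three housekeeping genes, after 48 h chemical exposure of HepaRG cells; 8-point half-log series, top 100 uM, 0.5% DMSO vehicle. Gain or loss of signal fitted relative to DMSO baseline.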

[8] = read-out: Bcl-2 (BID) gene, BID (gene 637); test: LTEA_HepaRG_BID: Life Technologies and Expression Analysis (LTEA) Assay for Bcl-2 (BID) gene using HepaRG (AID 2283476)
Summary of the method: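 HepaRG, 48 h exposure, 8-pt half-log series, top 100 uM, 0.5% DMSO vehicle, duplicates. Readout: BID mRNA by TaqMan qRT-PCR; housekeeping-normalized; bidirectional curve fit vs DMSO baseline.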

Caspase-3 (Homo sapiens) = Caspase-3 (Homo sapiens) (UniProt P42574); test: LTEA_HepaRG_CASP3: Life Technologies and Expression Analysis (LTEA) Assay for cysteine-aspartic acid protease (CASP3) using HepaRG (AID 2283477)
Summary of the method: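 Differentiated HepaRG cells, plated 48 h, were treated in duplicate in serum-free induction medium for 48 h with eight half-log concentrations up to 100 uM in 0.5% DMSO. CASP3 mRNA measured by qRT-PCR, normalized to ACTB, GAPDH, POLR2A.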

Chain of Apoptosis regulator Bcl-2 (Homo sapiens) (P10415 whole entry, looked up): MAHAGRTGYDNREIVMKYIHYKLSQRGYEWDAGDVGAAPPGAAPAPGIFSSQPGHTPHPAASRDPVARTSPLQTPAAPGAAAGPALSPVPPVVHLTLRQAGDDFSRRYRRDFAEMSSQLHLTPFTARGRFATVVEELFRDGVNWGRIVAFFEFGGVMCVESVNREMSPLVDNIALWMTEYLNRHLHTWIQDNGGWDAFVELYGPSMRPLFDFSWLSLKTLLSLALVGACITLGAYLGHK
Chain of Caspase-3 (Homo sapiens) (P42574 whole entry, looked up): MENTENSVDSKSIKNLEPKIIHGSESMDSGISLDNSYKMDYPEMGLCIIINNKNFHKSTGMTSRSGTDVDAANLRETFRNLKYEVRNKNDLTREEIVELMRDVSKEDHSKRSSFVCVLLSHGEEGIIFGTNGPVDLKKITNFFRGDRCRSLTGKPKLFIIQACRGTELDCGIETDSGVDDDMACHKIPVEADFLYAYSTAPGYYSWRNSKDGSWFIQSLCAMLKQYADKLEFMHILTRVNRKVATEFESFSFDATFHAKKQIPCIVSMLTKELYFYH

Structure (SMILES) | outcome [1] | outcome [2] | outcome [3] | outcome [4] | outcome [5] | outcome (BCL2L11 (gene 10018)) | outcome [6] | outcome [7] | outcome [8] | outcome (Caspase-3 (Homo sapiens)) | AC50 [1] | AC50 [4] | AC50 (Caspase-3 (Homo sapiens))
N#Cc1cccnc1 | inactive | inactive | inactive | inactive | inactive | inactive | inactive | inactive | inactive | inactive |  |  | 
COc1ccccc1N | inactive | inactive | inactive | inactive | inactive | inactive | inactive | inactive | inactive | inactive |  |  | 
CCCCCCCCCCCCc1cccc(S(=O)(=O)O)c1 | inactive | inactive | inactive | inactive | inactive | inactive | inactive | inactive | inactive | inactive |  |  | 
O=C(N[C@H]1CN2CCC1CC2)c1ccc2c(c1)OCCO2 | inactive | inactive | inactive | inactive | inactive | inactive | inactive | inactive | inactive | inactive |  |  | 
Cc1cc(C)cc(C)c1 | inactive | inactive | inactive | inactive | inactive | inactive | inactive | inactive | inactive | inactive |  |  | 
Clc1cccc(Cl)c1 | inactive | inactive | inactive | inactive | inactive | inactive | inactive | inactive | inactive | inactive |  |  | 
CC(C)(C)c1ccccc1O | inactive | inactive | inactive | inactive | inactive | inactive | inactive | inactive | inactive | inactive |  |  | 
Oc1cc(Cl)c(Cl)cc1Cl | inactive | inactive | inactive | inactive | inactive | inactive | inactive | inactive | inactive | inactive |  |  | 
CN(C)C(=S)S | inactive | inactive | inactive | inactive | inactive | inactive | inactive | inactive | inactive | inactive |  |  | 
O=C(O)C1(c2ccc3c(c2)OC[C@H](Cc2ccc(-c4ccccc4)cc2)[C@H]3O)CCCC1 |  | inactive | inactive |  | inactive | inactive | inactive | inactive | inactive |  | 91.7 µM (active) | 66.2 µM (active) | 79 µM (active)
Clc1cccc(Cl)c1Cl | inactive | inactive | inactive | inactive | inactive | inactive | inactive | inactive | inactive | inactive |  |  | 
Oc1c(Cl)cc(Cl)cc1Cl | inactive | inactive | inactive | inactive | inactive | inactive | inactive | inactive | inactive | inactive |  |  | 
OCCN(CCO)CCO | inactive | inactive | inactive | inactive | inactive | inactive | inactive | inactive | inactive | inactive |  |  | 
CC(C)O.CC(C)O.OCCN(CCO)CCO.OCCN(CCO)CCO.[Ti] | inactive | inactive | inactive | inactive | inactive | inactive | inactive | inactive | inactive | inactive |  |  | 
